PubChem BioAssay (NCI)
About 83,000 compounds went through this panel and 20% of them were active in at least one assay; those are over-represented in the sample as a whole.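 For each line, cells grew in 96-well plates with the test compound present at a single concentration for 48 hours.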 The source made the active and inactive calls. The calls were made as follows: active = growth percent below 10; inactive = the rest.

Columns and labels:
Assay in all cases: NCI-60 one-dose screen, 48 h (100 = growth as untreated, 0 = no growth, -100 = all killed)
Settings in all cases: 10 µM unless noted
[1] = system: DU-145 prostate
[2] = system: K-562 leukemia
[3] = system: MALME-3M melanoma
[4] = system: MDA-MB-231 breast
[5] = system: RXF 393 renal
[6] = system: SF-268 CNS
[7] = system: SF-295 CNS
[8] = system: SF-539 CNS
[9] = system: UACC-257 melanoma
[10] = system: M14 melanoma

Measured: growth

O=C(CCCCCCC(=O)Nc1ccc2c(c1)/C(=C/c1ccc[nH]1)C(=O)N2)NO
inactive: [2] 11.6% | [3] 36.5% | [8] 23%
active: [1] 4.55% | [4] 1.47% | [5] -30.8% | [6] -13% | [7] 6.46% | [9] 9.98% | [10] 3.6%

COc1cc2nc(N3CCC[C@H](NC4=CC(=O)c5ccccc5C4=O)C3)nc(N)c2cc1OC
active: [1] -54.1% | [2] -48.4% | [3] -81.3% | [4] -86.8% | [5] -76.7% | [6] -52.3% | [7] -96.8% | [8] -100%
inactive: [9] 97.7% | [10] 96.2%

CN1CCC(OC2c3ccccc3CCc3ccccc32)CC1
inactive: [1] 107% | [2] 96.8% | [3] 102% | [4] 74.8% | [5] 89.2% | [6] 89.5% | [7] 88.6% | [8] 102% | [9] 92.6% | [10] 103%

Cc1c(NCC(=O)Nc2nc3ccccc3[nH]2)c(=O)n(-c2ccccc2)n1C
inactive: [1] 112% | [2] 101% | [3] 98.4% | [4] 99.3% | [5] 102% | [6] 103% | [7] 109% | [8] 97.7% | [9] 94.4% | [10] 105%

O=C1c2ccccc2C(=O)c2c(Nc3ccc(CCO)cc3)ccc(O)c21
inactive: [1] 60.7% | [2] 17.2% | [3] 77.2% | [4] 56.4% | [5] 74.6% | [6] 60.4% | [7] 50.2% | [8] 84.8% | [9] 101% | [10] 80.3%

Cc1nc2cc(Nc3nc(Nc4ccc(F)cc4)nc(N4CCN(C)CC4)n3)ccc2n1Cc1ccccc1
active: [2] 0.387% | [3] -83.4% | [4] -73.3% | [5] -82.7% | [7] -62.5% | [8] -95.9% | [9] -83.7% | [10] -73%
inactive: [1] 16.7% | [6] 14.6%

O=C(Nc1ccc(Cl)c(Cl)c1)NC(CO)(CO)CO
inactive: [1] 112% | [2] 92.8% | [3] 87.7% | [4] 109% | [5] 100% | [6] 97.8% | [7] 94.4% | [8] 103% | [9] 97.5% | [10] 97.4%

Cc1ccc(S(=O)(=O)N2CCc3ccc(O)c4c3C2Cc2cc(Cl)ccc2-4)cc1 (stereo not given)
inactive: [1] 85.5% | [2] 24.7% | [3] 57% | [4] 82.4% | [5] 71% | [6] 61.9% | [7] 84.7% | [8] 58.2% | [9] 63.4% | [10] 68.7%

O=C(C[Si](CC(=O)c1cccc(C(F)(F)F)c1)CC(=O)c1cccc(C(F)(F)F)c1)c1cccc(C(F)(F)F)c1
inactive: [1] 33.2% | [3] 77.2% | [4] 86.3% | [5] 102% | [6] 40% | [8] 107% | [9] 81.8% | [10] 89.4%
active: [2] 4.55% | [7] 2.69%

Cc1ccccc1-n1nnc(C(=O)Nc2ccc(-c3ccccc3)cn2)c1C
inactive: [1] 54.3% [50 µM] | [2] 26.5% [50 µM] | [3] 39.6% [50 µM] | [4] 63.1% [50 µM] | [5] 74.7% [50 µM] | [6] 68.7% [50 µM] | [7] 38.9% [50 µM] | [8] 72.3% [50 µM] | [9] 25.5% [50 µM] | [10] 41.8% [50 µM]

O=C(Nc1ccc(Cl)c(Cl)c1)OCn1ncc2ccc([N+](=O)[O-])cc21
inactive: [1] 108% | [2] 88% | [3] 78.5% | [4] 75.7% | [5] 83.2% | [6] 82.3% | [7] 88.4% | [8] 78.1% | [9] 90.2% | [10] 94.7%

c1ccc(-c2n(Cc3ccc4ccccc4n3)c3ccccc3[n+]2Cc2ccc3ccccc3n2)cc1
inactive: [1] 17.5%
active: [2] 2.99% | [3] -24.6% | [4] -13.1% | [5] -4.06% | [6] 5.9% | [7] -9.19% | [8] 7.88% | [9] -2.75% | [10] -14.9%
